Screening data deposited in PubChem BioAssay by several laboratories.
M18AAP inhibitor = PfM18AAP inhibitors, malaria aminopeptidase, primary screen, biochemical, QFRET, recombinant enzyme; H-Glu-NHMec fluorogenic cleavage; M18 aspartyl aminopeptidase (Plasmodium falciparum 3D7); hit rate 1.2% among 290,000; inhibition, % at 7.35 µM; AID 1822, 2009;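 active = inhibition above the campaign mean inhibition over all tested compounds plus 3 SD, cut at about 28% in these data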;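 also: 0% = plate median of test compound wells and 100% = 2 mM ZnCl2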
ABHD5 PLIN5 PPI = ABHD5-PLIN5 interaction inhibitors, primary screen, cell lysate, split luciferase complementation, luminescence; Split G. princeps luciferase complementation, 4 h; inhibition, % at 4 µM; hit rate 0.78% among 360,000;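 active = inhibition above the mean inhibition across every tested compound plus 3 SD, cut at about 22% in these data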;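 also: 0% = DMSO only wells and the 100% control is not disclosed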
Target sequence (Q00G26 whole entry, looked up): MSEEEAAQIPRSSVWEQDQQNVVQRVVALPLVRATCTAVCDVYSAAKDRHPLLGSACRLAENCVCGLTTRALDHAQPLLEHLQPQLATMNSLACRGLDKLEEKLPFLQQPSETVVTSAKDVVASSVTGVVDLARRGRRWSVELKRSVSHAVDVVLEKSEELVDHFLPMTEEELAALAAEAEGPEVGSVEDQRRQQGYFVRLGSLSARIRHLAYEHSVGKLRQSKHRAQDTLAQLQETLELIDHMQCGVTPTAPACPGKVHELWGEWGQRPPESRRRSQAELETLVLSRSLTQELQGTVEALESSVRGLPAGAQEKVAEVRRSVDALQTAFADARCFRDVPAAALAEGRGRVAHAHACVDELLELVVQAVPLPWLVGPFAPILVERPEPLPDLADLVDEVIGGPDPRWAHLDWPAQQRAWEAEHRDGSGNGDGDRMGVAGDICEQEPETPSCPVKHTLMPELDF
Target sequence (Q8WTS1 whole entry, looked up): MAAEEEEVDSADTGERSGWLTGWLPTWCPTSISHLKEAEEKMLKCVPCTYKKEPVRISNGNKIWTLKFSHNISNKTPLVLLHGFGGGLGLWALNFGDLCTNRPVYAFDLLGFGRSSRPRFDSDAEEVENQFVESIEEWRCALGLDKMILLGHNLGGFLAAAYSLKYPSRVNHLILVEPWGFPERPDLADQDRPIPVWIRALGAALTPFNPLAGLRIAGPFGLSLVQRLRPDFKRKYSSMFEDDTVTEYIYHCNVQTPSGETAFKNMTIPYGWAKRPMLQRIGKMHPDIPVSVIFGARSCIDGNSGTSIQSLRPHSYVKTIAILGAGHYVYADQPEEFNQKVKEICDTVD
Exocytosis inh = LAMP-1 surface exposure blockers, TALL-104 cells – cell-based, flow cytometry, MLPCN library, primary screen; hit rate 0.66% among 360,000; inhibition, % at 10 µM; TALL-104 LAMP-1 surface exposure; cells stimulated with thapsigargin and PMA;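 active = inhibition above about 55%, limit read from the data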
Rce1 inhib = yeast Rce1p protease inhibitors, primary screen, biochemical, fluorescence, cell-free homogeneous. hit rate 0.27% among 290,000. CAAX prenyl protease 2 (Saccharomyces cerevisiae (strain ATCC 204508 / S288c)), Q03530. calls only. yeast membranes, quenched prenylated peptide cleavage fluorescence;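 active = fall in fluorescence gain of 50% or more versus controls, with final raw signal at or below 3038400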;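 also: plate controls were neutral control wells for no effect and wells lacking membranes for full effect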
Platelet DG rel = inhibitors of platelet dense granule secretion, primary screen, cell-based, MLPCN, human platelets. human platelet-rich plasma, SFLLRN dense granule ATP release, luminescence. inhibition, %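 (compounds screened at 7.5 µM in platelet-rich plasma)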. hit rate 0.22% among 300,000. AID 1663, 2009;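 active = mean replicate score, as percent of positive control, at or above 50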
ABHD5-PLIN5 conf = ABHD5-PLIN5 interaction inhibitors, confirmation, biochemical, luminescence | AID 651612, 2012 | shares compounds with ABHD5 PLIN5 PPI | hit rate 67% among 2,200 | inhibition, % at 4 µM; in the data active = inhibition above about 23%;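 also: 0% = DMSO vehicle wells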
HNF4 split-luc = HNF4 dimerization inhibitors, counter-screen for ABHD5-PLIN5 interaction inhibitor project, biochemical, split-luciferase complementation, luminescence; shares compounds with ABHD5 PLIN5 PPI; inhibition, % at 4 µM; hit rate 77% among 2,200;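 active = mean inhibition across replicate wells exceeding the computed hit threshold, cut at about 13% in these data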;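 also: light from luciferase halves that rejoin when HNF4 fusion proteins dimerize; 0% = DMSO only wells and the 100% control is not given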
* marks the source's active call; other numbers are inactive results; ! = repeats disagree. Most compounds without a hit are left out; they make up all but 2.6% or so of the library.

Screening C=C1C(=O)[C@]23C[C@H]1CC[C@H]2[C@]1(C)[C@@H](O)CC[C@@](C)(C(=O)O)[C@H]1C[C@@H]3O returned ABHD5 PLIN5 PPI 31*, Exocytosis inh 0, ABHD5-PLIN5 conf 33* and HNF4 split-luc 89*.
For COC(=O)C1=C(O)/C(=C\c2ccc(CNS(=O)(=O)c3ccccc3)o2)N=C1C the results were M18AAP inhibitor 3, ABHD5 PLIN5 PPI 6, Exocytosis inh -7, Rce1 inhib inactive and Platelet DG rel 1.
Screening C=C1CCc2c([nH]c3ccc(OCC(C)C)cc23)C1=O returned M18AAP inhibitor 4, ABHD5 PLIN5 PPI 42*, Exocytosis inh -16, Rce1 inhib inactive, Platelet DG rel 5, ABHD5-PLIN5 conf 90* and HNF4 split-luc 73*.
Screening Cc1cc(=O)oc2c(C(=O)/C=C\c3cccs3)c(O)ccc12 returned M18AAP inhibitor 14, ABHD5 PLIN5 PPI 39*, Exocytosis inh -2, Rce1 inhib inactive, Platelet DG rel -18, ABHD5-PLIN5 conf 39* and HNF4 split-luc 45*.
CCOC(=O)c1c(-c2ccc(C)o2)csc1NC(=O)COC(=O)c1ccc(NC(N)=O)cc1 was read as M18AAP inhibitor -48, ABHD5 PLIN5 PPI 38*, Exocytosis inh 6, Rce1 inhib inactive, Platelet DG rel 2, ABHD5-PLIN5 conf 21 and HNF4 split-luc 44*.
Screening O=C1/C(=C/c2cccnc2)Cc2ccc(Cl)cc21 returned ABHD5 PLIN5 PPI 3, Exocytosis inh 8, Rce1 inhib inactive and Platelet DG rel -1.
For O=C(Nc1nc2ccccc2s1)c1cc(-c2ccco2)nc2ccccc12 the results were M18AAP inhibitor -9, ABHD5 PLIN5 PPI 27*, Exocytosis inh -5, Rce1 inhib inactive, Platelet DG rel -2, ABHD5-PLIN5 conf 22* and HNF4 split-luc 14*.
Screening CCCCC(=O)Nc1ccc(C(=O)NNC(=S)NC(=O)c2cccs2)cc1 returned M18AAP inhibitor 5, ABHD5 PLIN5 PPI -4, Exocytosis inh 1, Rce1 inhib inactive and Platelet DG rel -6.
`Cc1ccc(-c2cc(C(=O)NCc3ccco3)c3ccccc3n2)o1` gave M18AAP inhibitor -69, ABHD5 PLIN5 PPI 44*, Exocytosis inh 4, Rce1 inhib inactive, Platelet DG rel 56*, ABHD5-PLIN5 conf 16 and HNF4 split-luc 30*.
Screening N#CC1=C(Nc2ccccc2Cl)SC2(CCCC2)NC1=O returned ABHD5 PLIN5 PPI 33*, Exocytosis inh 38, ABHD5-PLIN5 conf -2 and HNF4 split-luc 19*.
`O=C(NC1CCCCC1)C(c1cccc2ccccc12)n1c(=O)c(-c2ccco2)nc2ccccc21` (stereo not given) gave ABHD5 PLIN5 PPI 87*, Exocytosis inh 4, ABHD5-PLIN5 conf 85* and HNF4 split-luc 9.
C=CCOc1ccc(/C=C\c2nc(O)c([N+](=O)[O-])c(=O)[nH]2)cc1OCC was read as M18AAP inhibitor 6, ABHD5 PLIN5 PPI 5, Exocytosis inh 2, Rce1 inhib inactive and Platelet DG rel 10.
COC(=O)c1ccc2nc(-c3ccco3)c(Cc3ccccc3)n2c1 was read as ABHD5 PLIN5 PPI 67*, Exocytosis inh 25, ABHD5-PLIN5 conf 57* and HNF4 split-luc 83*.
Screening C/C=C/c1ccc(O)c(OC)c1 returned ABHD5 PLIN5 PPI -4 and Exocytosis inh 1.
O=C1S/C(=C\C=C\c2ccco2)C(=O)N1c1ccccc1 was read as M18AAP inhibitor 15, ABHD5 PLIN5 PPI 37*, Exocytosis inh 4, Rce1 inhib inactive, Platelet DG rel 3, ABHD5-PLIN5 conf 28* and HNF4 split-luc 36*.
CC1(C)CC2(CCCN3C(=O)CSC32)CCS1 (stereo not given) was read as M18AAP inhibitor 7, ABHD5 PLIN5 PPI -1, Exocytosis inh -1, Rce1 inhib inactive and Platelet DG rel -2.
Screening N#C/C(=C\c1ccc(F)c(Br)c1)C(=O)NC1CC1 returned M18AAP inhibitor 14, ABHD5 PLIN5 PPI 2, Exocytosis inh 12, Rce1 inhib inactive and Platelet DG rel 34.
For CN(CC(=O)Nc1ccncc1)S(=O)(=O)c1ccc(Br)cc1 the results were M18AAP inhibitor 3, ABHD5 PLIN5 PPI 11, Exocytosis inh -3, Rce1 inhib inactive and Platelet DG rel 8.
Screening Cc1ccc(CN(C)C(=O)CCc2nc3sc4c(c3c(=O)[nH]2)CCCC4)o1 returned M18AAP inhibitor 4, ABHD5 PLIN5 PPI 32*, Exocytosis inh -3, Rce1 inhib inactive, Platelet DG rel 1, ABHD5-PLIN5 conf 17 and HNF4 split-luc 29*.
Cc1csc(=O)n1CCC(=O)OCC(=O)Nc1ncc(Cl)cc1Cl was read as ABHD5 PLIN5 PPI -4, Exocytosis inh 16, Rce1 inhib inactive and Platelet DG rel -12.
For CC(=O)OC[C@]12CC[C@H]3[C@@](C)(CC[C@H]4C(C)(C)CCC[C@]34C)[C@@H]1CC(C1=CC(=O)OC1O)O2 (stereo not given in full) the results were ABHD5 PLIN5 PPI 100*, Exocytosis inh 86*, ABHD5-PLIN5 conf 103* and HNF4 split-luc 103*.
`CCN1CCN(Cc2ccc(NC(=O)c3ccc(C)c(NC(=O)c4ccc5n[nH]nc5c4)c3)cc2C(F)(F)F)CC1` gave ABHD5 PLIN5 PPI -2, Exocytosis inh -1, Rce1 inhib inactive and Platelet DG rel -4.
Screening CCOC(=O)CN1CCC(C2(c3cc4ccccc4[nH]3)OCCO2)CC1 returned ABHD5 PLIN5 PPI 5 and Exocytosis inh -4.
For Cc1nn(-c2ccccc2)c2c1C(c1ccc(Br)s1)C(C#N)=C(N)O2 (stereo not given) the results were M18AAP inhibitor 11, ABHD5 PLIN5 PPI -3 and Exocytosis inh 0.
For COC(=O)c1ccc(NC(=O)CCc2nnc3ccc(NCc4ccco4)nn23)cc1 the results were M18AAP inhibitor 25, ABHD5 PLIN5 PPI 57*, Exocytosis inh 2, Rce1 inhib inactive, Platelet DG rel 1, ABHD5-PLIN5 conf 14 and HNF4 split-luc 14*.
`CCCn1c(SCC(=O)Nc2nc(-c3ccc(OC)cc3)cs2)nc2c1c(=O)n(C)c(=O)n2C` gave M18AAP inhibitor -2, ABHD5 PLIN5 PPI 1, Exocytosis inh 1, Rce1 inhib inactive and Platelet DG rel 8.
